Results from ChEMBL document CHEMBL3433997, “St. Jude Leishmania screening dataset” (2016).

Columns and labels:
Type in all cases: functional
[1] = target: Solute carrier family 2, facilitated glucose transporter member 1 (Homo sapiens) (UniProt P11166); test: ST_JUDE_LEISH: Cytotoxicity at 2uM final concentration against transgenic Leishmania Mexicana promastigotes LmGLUT1 that are glucose transport deficient and complemented with the human glucose transporter GLUT1. Activity is measured by DNA content using SYBR green in vitro
[2] = target: Hexose transporter 1 (Plasmodium falciparum) (UniProt O97467); test: ST_JUDE_LEISH: Cytotoxicity at 2uM final concentration against transgenic Leishmania Mexicana promastigotes LmPfHT that are glucose transport deficient and complemented with the Plasmodium falciparum hexose transporter. Activity is measured by DNA content using SYBR green in vitro
[3] = target: Glucose transporter (Leishmania mexicana) (UniProt O61059); test: ST_JUDE_LEISH: Cytotoxicity at 2uM final concentration against transgenic Leishmania Mexicana promastigotes LmGT2 that are glucose transport deficient and complemented with the L. Mexicana glucose transporter 2. Activity is measured by DNA content using SYBR green in vitro

Chain of Solute carrier family 2, facilitated glucose transporter member 1 (Homo sapiens) (P11166 whole entry): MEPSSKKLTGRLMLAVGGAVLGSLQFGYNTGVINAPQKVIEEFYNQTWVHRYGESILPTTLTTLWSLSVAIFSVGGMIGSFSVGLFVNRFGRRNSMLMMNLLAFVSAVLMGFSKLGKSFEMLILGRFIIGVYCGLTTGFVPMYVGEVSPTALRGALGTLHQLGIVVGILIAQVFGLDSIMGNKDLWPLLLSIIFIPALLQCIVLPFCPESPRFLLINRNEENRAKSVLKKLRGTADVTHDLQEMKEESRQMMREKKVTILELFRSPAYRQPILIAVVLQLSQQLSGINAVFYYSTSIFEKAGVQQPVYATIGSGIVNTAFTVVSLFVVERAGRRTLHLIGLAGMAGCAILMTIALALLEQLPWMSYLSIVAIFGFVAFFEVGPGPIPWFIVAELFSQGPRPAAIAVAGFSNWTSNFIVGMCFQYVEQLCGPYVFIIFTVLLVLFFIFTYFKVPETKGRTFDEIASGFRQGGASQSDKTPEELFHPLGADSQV

Row | SMILES | inhibition [1] | inhibition [2] | inhibition [3]
1 | Cc1ccc(CN2CCC(Oc3cccc(NC(=O)c4ccc(C(F)(F)F)cc4)c3)CC2)cc1 | 5.11% | 0.79% | 3.6%
2 | CCN(CCO)Cc1ccc(-c2ccc(NS(=O)(=O)c3cccc4cccnc34)cc2)cc1 | 89.5% | 95.5% | 92.4%
3 | COc1ccccc1C(C)NCC(=O)Nc1cc(C(F)(F)F)ccc1Cl (stereo unspecified) | 1.79% | 3.31% | 0.58%
4 | COc1ccc(NC(=O)c2ccc(C=Cc3ccc(C(F)(F)F)cc3)cc2)cc1N1CCN(C)CC1 | 0.43% | 0.25% | -0.41%
5 | CCCCN(CCCC)CCCCCCNc1c2ccccc2nc2ccccc12 | 28% | 22.7% | 18.2%
6 | Cc1cc(C(=O)Nc2ccc3c(c2)CCN3C2CCN(Cc3cc(F)cc(F)c3F)C2)no1 (stereo unspecified) | -0.31% | 1.36% | 5.53%
7 | CCCNCc1ccc(-c2ccc(CN(Cc3cnc(C)cn3)C(=O)/C=C/c3ccccc3C)cc2)nc1 | 2.17% | 0.74% | 0.97%
8 | Cc1cnc(N2CCN(CC3CCN(C)CC3)CC2)nc1Oc1ccc(-n2ccnc2)cc1 | 4.68% | 3.96% | 2.78%
9 | O=C1c2ccccc2CN1CCCN1CCC(Oc2ccc(F)cc2)CC1 | -2.87% | -2.18% | -3.86%
10 | O=C(Nc1cccc(CN2CCCN(Cc3ncc[nH]3)CC2)c1)c1ccc(-c2ccccc2)cc1 | 0.65% | 1.21% | 2.54%
11 | CC[C@H](NC(=O)c1ccc(NC(=O)OC(C)(C)C)cc1)C(=O)N[C@@H](CO)C(=O)NCCCCc1ccccc1 | 1.96% | 1.3% | -0.11%
12 | O=C(NCc1ccco1)c1ccc(S(=O)(=O)c2ccc(Cl)cc2)cc1 | 0.13% | 1.22% | 0.06%
13 | COc1cccc(CN2CCC(C(=O)Nc3ccc(-c4nc5ccccc5[nH]4)cc3)CC2)c1 | 23.8% | 32.9% | 20.6%
14 | Cn1ncc2c3c(CCN4CCC(NCc5ccc6c(c5)NC(=O)CO6)CC4)c(Cl)cnc3ccc21 | 1.41% | 2.09% | -0.28%
15 | Clc1ccc2c(NN=Cc3ccco3)ccnc2c1 | 3.59% | 3.49% | 0.47%
16 | O=C(Nc1ccc(Oc2ccc(OC(F)(F)F)cc2)cc1)c1ccco1 | 2.92% | 1.49% | -0.53%
17 | CSc1sc(NC(=O)Nc2cccc(C(F)(F)F)c2)cc1C#N | 1.55% | 1.51% | 1.15%
